# In all, about 65,000 compounds went through this assay and about 2,100 (3.2%) showed an effect of 50% or more. The median lay at about -52%. What follows is part of a selection rich in strong results, with near analogues and random picks from the rest.
# System: Plasmodium falciparum
# Assay: Screen against P. falciparum Asexual Blood Stage (ABS), at 5uM
# Format: functional, Dd2
# Settings: tested at 5 uM
row,Compound,INHIBITION
1,Cc1cc(C)c(CN2CCCC23Cc2ccccc2CNC3=O)c(C)c1 (centres undefined),8.96%
2,COc1ccc(C2=Nn3c(CN)nnc3-c3ccccc3C2)cc1,64.8%
3,COc1ccsc1C(=O)Nc1cc(CN2CCOCC2)ccc1C,-12.8%
4,c1cnn(Cc2cnc3n2CCN(CC2CCCCC2)C3)c1,4.97%
5,OC1(CNCc2cnc(N3CCOCC3)nc2)CCCCC1,-74.5%
6,O=C1C(N2CCOCC2)CCCN1Cc1cccc(C(F)(F)F)c1 (centres undefined),-61.2%
7,Cc1ccc(C(=O)N(C)CCCc2cnn(C)c2)cc1N1CCNC1=O,-86.4%
8,CC(=O)N(C)c1nc(CN2CCCCC2Cn2cncn2)cs1 (centres undefined),-125%
9,Cc1c(C)n(CC(O)CN2CCC(O)CC2)c2c(Cl)cccc12 (centres undefined),44.9%
10,Cc1csc(N2CCCN(C(=O)C3(C#N)CCCC3)CC2)n1,63%
11,Cc1sc2ncnc(N3CCC(N(C)Cc4cnn(C)c4)CC3)c2c1C,23.5%
12,CCC(CN1CCCC1)n1cncc1-c1cnn(-c2ccc(F)cc2)c1 (centres undefined),43%
13,CN(C)Cc1ccnc(C2CCCN2Cc2ccc3ncccc3c2)n1 (centres undefined),42%
14,COc1ccc(C)cc1NC(=O)Nc1cnc(N2CCCC2)nc1,-26.2%
15,CC(C)OCCCNC(=O)CN(c1ccc(F)c(F)c1)S(C)(=O)=O,-105%
16,CCN1CCN(C(=O)CCc2c(C)noc2Cl)CC1,1.06%
17,Cc1c(CN2CC[C@@H](N3CCC(O)CC3)[C@H](O)C2)[nH]c2ccc(Cl)cc12,54.6%
18,CN1CCN([C@H]2CCN(C(=O)c3cc(Cl)cn3C)C[C@H]2CCCO)CC1,-28.7%
19,O[C@@H]1C[C@H]2CN(CC3CCCCC3)[C@H](Cc3ccccc3)CN2C1,37.6%
20,O=C(c1cc(Cl)ccc1OC1CCN(C2CCCC2)CC1)N1CC(O)C1,-96%
21,CC(C)c1ncc2c(n1)CN(CC(=O)Nc1ccc(Cl)cn1)CC2,-65.1%
22,c1cc(-c2nc3c(c(NCCc4c[nH]cn4)n2)CCNCC3)ccn1,-225%

row,Compound,INHIBITION
1,COc1ccsc1C(=O)NC1CCN(c2cccc(F)c2)CC1,27.7%
2,OCCC1CN(c2nc(-c3cccnc3)nc3c2CCNCC3)CCO1 (centres undefined),-121%
3,Cc1nc(N2CCCC2)ncc1-c1cc(O)nc(N2CCOCC2)n1,-32.6%
4,CN(C)C(=O)c1cccc(CN2CCN(CCO)CC2)c1,61%
5,OCC1CCN(Cc2cc3c(cc2Br)OCCO3)CC1,-9.89%
6,Cn1cc(N2CC3(CCN(Cc4ccoc4)CC3)OCC2=O)cn1,-50.3%
7,Cc1ccc(CN2CCC3(CCC3NC(=O)c3ccn(C)c3)CC2)s1 (centres undefined),55.9%
8,Cc1nccn1CCCn1cncc1-c1ccc2c(c1)CCC(C)N2C (centres undefined),66.4%
9,COC(=O)c1c(Cl)c(C)nc2onc(C)c12,-117%
10,c1cc(CNCC2CNc3ccnn3C2)cc(OC2CCCC2)n1 (centres undefined),-58.6%
11,Cc1ccc(C(=O)O)c(N2Cc3cnc(C(C)(C)C)nc3C2)n1,-21.3%
12,Cc1cn2c(n1)CCC(NC(=O)CCCOCc1ccccc1)C2 (centres undefined),-45.8%
13,CC(C)c1nc(CN2CCCCC2)cs1,-114%
14,COc1ccc(CNc2cnn(C)c(=O)c2Cl)cc1,-21.1%
15,c1nc(CCNc2nc(C3CC3)nc3c2CCNCC3)c[nH]1,-79.3%
16,O=C([C@H]1CCCO1)N1CCOC2(CCCN(c3ncccc3F)C2)C1 (some centres undefined),-9.29%
17,O=C(c1ccco1)N1CCO[C@@H]2CN(CC3CC3)CC[C@@H]2C1,-65.2%
18,COc1ccc(-c2cc(C3CCNCC3)nc(C)n2)cc1,-57.7%
19,O[C@@H]1C[C@H]2CN(Cc3ccccc3Cl)[C@H](Cc3ccccc3)CN2C1,56.3%
20,COc1cccc(CN2C[C@@H]3COC[C@]3(COCc3ccccn3)C2)c1,61%
21,Cc1cnn(CCNCCCOc2ccccc2)c1,-13.6%
22,CC(NC(=O)N1CCN(c2cccs2)CC1)c1ccc(C#N)cc1 (centres undefined),63.2%

row,Compound,INHIBITION
1,Cn1nc(COc2cccnc2)c2c1CCN(c1ncccn1)C2,-42.9%
2,Cc1n[nH]cc1CNCC1(c2ccc3c(c2)OCO3)CCOCC1,-37.3%
3,CN(C)c1ncc(-c2ccc(C(N)=O)cc2)c(C2CCNC2)n1 (centres undefined),-37.9%
4,O=C(CCc1nnc2ccccn2c1=O)NCc1ccc2c(c1)OCO2,-108%
5,Cc1cccc(CC(=O)N2CCCC(c3n[nH]c4nccnc34)C2)c1 (centres undefined),-9.5%
6,c1cnc(N2CCOC3(CCN(CC4CCOC4)CC3)C2)nc1 (centres undefined),-13%
7,COc1ccc([C@@H]2CN(Cc3ccncc3)C[C@H]2N(C)C)cc1,-36.3%
8,CC(C)(C)C(=O)N1CCC2(CNS(=O)(=O)c3cnccc3O2)C1 (centres undefined),-18.2%
9,CCC[C@@H]1CN(C(=O)c2cc(-c3cccs3)n(C)n2)C[C@H]1N(C)C,-63%
10,O=C([C@H]1C[C@H]2OCC[C@H]2N(CC2CCOCC2)C1)N1CCCCO1,-23.2%
11,Cc1nnc2n1CCN(C(C(=O)NC1CC1)c1ccc(F)cc1)C2 (centres undefined),-127%
12,O=C1NC(c2cccnc2)=NC12CCN(CCCc1ccccc1)CC2,-84.2%
13,CO[C@H]1C[C@@H](O)C12CCN(C(=O)CCCOc1ccccc1)CC2,-224%
14,Cn1cc(CN2C[C@H]3CCC[C@@]3(COCC3CC3)C2)cn1,54.1%
15,CSc1nccc(N2CCC3(CCCN(Cc4ccc(F)cc4)C3)C2)n1 (centres undefined),2.13%
16,O=C(Nc1nccs1)NC1CCN(Cc2ccccc2)CC1,28.3%
17,Cc1nc(CCNC2CCN(Cc3ccccc3)C2)sc1C (centres undefined),53.5%
18,CC(NCC1(N(C)C)CCOCC1)c1ccc(S(C)(=O)=O)cc1 (centres undefined),-56.25%
19,CN(C(=O)Cn1nc(-c2ccccc2)ccc1=O)C1CCS(=O)(=O)C1 (centres undefined),-30.2%
20,CC(C)Cc1ncc2c(n1)CN(c1nc3ccccc3cc1CO)C2,-50%

# — ChEMBL document CHEMBL4513216, “Probing the Open Global Health Chemical Diversity Library for Multistage-Active Starting Points for Next-Generation Antimalarials” (ACS Infect Dis, 2020)
